Screening data as filed in PubChem.
PLC-beta3 inh – inhibitors of human phospholipase C beta3; Purified PLC-beta3, fluorogenic substrate, fluorescence; Q01970; 370,000 tested, 0.18% active; inhibition, % at 12.2 µM; in the data active = inhibition above about 11%
GC-B act – GC-B (human) receptor activation | 370,000 tested, 0.11% active | HEK293-GC-B cells, CNP EC30, cGMP TR-FRET; 0% at EC30 CNP, 100% saturating CNP | P20594 | activation, % at 10 µM | AID 1920062;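 active = activation at 10 µM reaching about 35% in either raw or pattern-adjusted values, limit read from the data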
PLCg1 inh – PLC-gamma1 (human) inhibition, primary screen; inhibition, % at 12.2 µM; 370,000 tested, 0.84% active; P19174; purified PLC-gamma1, fluorogenic substrate, fluorescence
NPR1 activator – GC-A (human) enzyme activation; HEK293 GC-A cells, cGMP TR-FRET, EC30 ANP; 0% at EC30 ANP, 100% saturating ANP; P16066; AID 1671463; activation, % at 10 µM; 370,000 tested, 0.14% active; in the data active = activation above about 40%
Target sequence (P16066 whole entry, looked up): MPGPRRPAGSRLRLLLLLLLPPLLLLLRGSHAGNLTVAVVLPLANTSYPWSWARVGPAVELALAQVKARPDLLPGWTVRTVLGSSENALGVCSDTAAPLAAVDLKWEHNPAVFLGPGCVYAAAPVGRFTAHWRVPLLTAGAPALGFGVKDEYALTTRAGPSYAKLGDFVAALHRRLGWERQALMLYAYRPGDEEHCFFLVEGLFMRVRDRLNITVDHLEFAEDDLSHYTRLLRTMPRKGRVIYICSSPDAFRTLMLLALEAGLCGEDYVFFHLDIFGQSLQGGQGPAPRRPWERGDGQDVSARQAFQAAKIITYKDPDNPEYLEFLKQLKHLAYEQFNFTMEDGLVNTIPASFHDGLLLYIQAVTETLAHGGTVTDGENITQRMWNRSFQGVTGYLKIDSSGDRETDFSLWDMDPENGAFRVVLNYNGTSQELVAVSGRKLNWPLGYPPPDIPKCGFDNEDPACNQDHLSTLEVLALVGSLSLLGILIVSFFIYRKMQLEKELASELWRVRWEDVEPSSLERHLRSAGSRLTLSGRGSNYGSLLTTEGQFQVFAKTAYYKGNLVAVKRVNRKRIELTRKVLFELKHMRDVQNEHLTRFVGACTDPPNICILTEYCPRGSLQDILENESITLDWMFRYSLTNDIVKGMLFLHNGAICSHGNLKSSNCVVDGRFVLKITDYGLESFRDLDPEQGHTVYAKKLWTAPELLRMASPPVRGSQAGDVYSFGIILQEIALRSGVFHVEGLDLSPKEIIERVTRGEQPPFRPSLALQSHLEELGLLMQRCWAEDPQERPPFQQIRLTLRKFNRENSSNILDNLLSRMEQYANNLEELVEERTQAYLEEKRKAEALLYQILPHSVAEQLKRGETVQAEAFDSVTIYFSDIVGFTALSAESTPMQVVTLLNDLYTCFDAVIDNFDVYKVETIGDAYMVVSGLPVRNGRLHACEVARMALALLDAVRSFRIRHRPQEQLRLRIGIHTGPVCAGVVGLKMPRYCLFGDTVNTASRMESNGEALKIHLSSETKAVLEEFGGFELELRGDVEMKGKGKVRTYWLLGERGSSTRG
PLCgamma1 ctr – PLC-gamma1 inhibition, counter-screen for PLC-beta3 hits | purified PLC-gamma1, fluorogenic substrate, fluorescence | 3,300 tested, 3.1% active | AID 743258 | inhibition, % at 12.3 µM | shares compounds with PLCg1 inh
PLCb3 confirm – human PLC-beta3 inhibition, confirmation; 3,300 tested, 1% active; inhibition, % at 12.3 µM; purified PLC-beta3, fluorogenic substrate fluorescence; shares compounds with PLCg1 inh; in the data active = inhibition above about 11%
A number is an active result; - = inactive; . = no result shown. Shown are actives, neighbours in structure and some others; about 1.2% of the full set was active somewhere. Rule as the data show it, unless noted: active = inhibition above about 9.5%; inactive = the rest.

SMILES	PLC-beta3 inh	GC-B act	PLCg1 inh	NPR1 activator	PLCgamma1 ctr	PLCb3 confirm
c1ccc(Cn2nnc3ccccc32)cc1	-	-	-	-	.	.
O=C(COC(=O)c1ccc(Cl)nc1)NCCNC(=O)COC(=O)c1ccc(Cl)nc1	-	-	-	-	.	.
O=C(Nc1ccc(F)c(Cl)c1)c1nsc(Cl)c1Cl	-	-	11	-	-	-
C=CCC[C@@H](Cc1ccc(F)cc1)C(=O)OC[C@@H](NC(=O)[C@@H](CC=C)CC(=O)N(CCO)Cc1ccccc1)c1ccccc1	-	-	14	-	-	-
O=S(=O)(NCCCCCNS(=O)(=O)c1ccc(F)cc1)c1ccc(F)cc1	-	-	-	-	.	.
Cc1nn(-c2ccccc2)c(Cl)c1C(=O)NCCCCNC(=O)c1c(C)nn(-c2ccccc2)c1Cl	13.8	-	12.4	-	-	-
O=C(NCc1ccccc1)c1onc(CSc2ccc(Cl)cc2)c1C(=O)NCc1ccccc1	-	-	-	-	.	.
O=C(c1cccs1)N1CC[C@H]2[C@H](CCCN2Cc2cc(F)cc(F)c2)C1	-	-	-	-	.	.
COc1ccc(CNC(=O)CCNS(=O)(=O)c2ccc(Br)s2)cc1	-	-	-	-	.	.
CN1C(=O)N(CC(=O)Nc2cccc(S(=O)(=O)N(C)c3ccccc3)c2)C(=O)C12CCCCC2	-	-	14	-	-	-
CS(=O)(=O)N1CCN(c2ccccc2NC(=O)c2ccc([N+](=O)[O-])o2)CC1	-	-	9.9	-	-	-
N/C(=N\N=C\c1ccc2c(c1)OCO2)c1nonc1N	13	-	9.8	-	-	-
O=C1c2ccccc2-c2ccc(P(=O)(O)O)cc21	-	-	-	-	.	.
C[C@@H]1CCC(=O)N(CC[C@H](Oc2ccccc2)c2ccccc2)CC1	-	-	13	-	-	-
CC12CCC(=O)N1C(C(=O)Nc1cc(Cl)ccc1N1CCCC1)CS2 (stereo not drawn)	-	-	-	-	.	.
CN(CCOc1ccccc1)C(=O)c1ccc2c(c1)OCO2	-	-	-	-	.	.
COc1ccc(C(=O)C2CCCN(C(=O)Cn3ccc(C)n3)C2)cc1OC (stereo not drawn)	-	-	-	-	.	.
Cc1ccc(NC=C(S(=O)(=O)c2ccccc2)S(=O)(=O)c2ccccc2)c(C)c1	-	-	13	-	-	-
COc1cccc(C(CNC(=O)c2ccc(Cl)c(S(=O)(=O)N3CCCC3)c2)N(C)C)c1 (stereo not drawn)	-	-	-	-	.	.
Nc1cc(N)c2c(c1)C(=O)c1ccccc1-2	-	-	9.8	-	-	-
C(=NOCc1ccccc1)c1ccccn1	13	-	-	-	-	-
CCC(c1nnnn1Cc1cccs1)N1CCN(c2nc3ccccc3s2)CC1 (stereo not drawn)	-	-	-	-	.	.
CCC(C(=O)OCC(=O)Nc1cc(Cl)cc(Cl)c1)c1ccccc1 (stereo not drawn)	11	-	-	-	-	-
CC(C)C[C@@H](CO)N1CCN(C)CCC1=O	-	-	14.4	-	-	-
CC(C)(C)OC(=O)[C@H](Cc1ccccc1)NC(=O)c1nc[nH]c1C(=O)N[C@@H](CCCCN)C(=O)OC(C)(C)C	-	-	-	-	.	.
SMILES	PLC-beta3 inh	GC-B act	PLCg1 inh	NPR1 activator	PLCgamma1 ctr	PLCb3 confirm
COc1ccccc1NS(=O)(=O)c1cc(C(=O)NCCCN2CCCC2=O)ccc1C	-	-	-	-	.	.
Cc1cc(NC(=O)c2ccc3c(c2)OCO3)ccc1NC(=O)c1ccccc1	12	-	-	-	-	15
CC(C)c1ccc(CN2CCC2(C)C(=O)Nc2ccc3c(c2)OCO3)cc1 (stereo not drawn)	-	-	-	-	.	.
CC1=[N+]([O-])C(C)(C)CC(C)(C)c2ccccc21	11.7	-	-	-	-	-
O=C(O)CS(=O)CC(=O)Nc1cccc(C(F)(F)F)c1 (stereo not drawn)	-	-	19.6	-	25.4	-
CCNC(=S)NCCN1CCOCC1	12	-	-	-	-	-
CC(C)COc1ccc(C(=O)Nc2ccc(NC(=O)c3ccco3)c(Cl)c2)cc1	-	-	-	-	.	.
O=C(O)c1ccccc1C(=O)Nc1ccc(S(=O)(=O)N2CCCC2)cc1	-	-	10	-	-	-
COc1ccc(-c2cccc(NS(=O)(=O)c3cccc([N+](=O)[O-])c3)c2)nn1	-	-	-	-	.	.
Cc1nn(-c2ccccc2)c(OC(=O)c2cccs2)c1S(=O)(=O)c1ccc([N+](=O)[O-])cc1	19.5	-	14.5	-	-	-
CCN(C(=O)C1CCCN1S(=O)(=O)c1cccc2nsnc12)c1ccccc1 (stereo not drawn)	-	-	-	-	.	.
C=CC[C@@H](CC(=O)N(CCO)Cc1ccccc1)C(=O)N[C@@H](COC(=O)[C@H](CC=C)CC(=O)OC(C)(C)C)Cc1c[nH]c2ccccc12	-	-	-	-	.	.
Cc1ccc(C(C(=O)NC2CCCCC2)N(CC2CCCO2)C(=O)CNC(=O)c2ccco2)cc1 (stereo not drawn)	-	-	10.0	-	-	-
COc1ccc(C(=O)Nn2c(SCc3cccc([N+](=O)[O-])c3)nc3ccccc3c2=O)cc1	-	-	-	-	.	.
COC(=O)CSC1=C(C#N)C(=O)NC2(CCCCC2)S1	-	-	16.0	-	-	-
O=C(Nc1ccc(S(=O)(=O)NCc2cccnc2)cc1)c1ccccc1Cl	-	-	-	-	.	.
C=CCC[C@@H](Cc1ccc(F)cc1)C(=O)OC[C@@H](NC(=O)[C@@H](CC=C)CC(=O)N[C@H](CO)Cc1ccccc1)C(C)(C)C	-	-	11	-	-	-
CC1CC2(CCCCC2)Nc2ccc3ccccc3c21 (stereo not drawn)	-	-	-	-	.	.
CC(C)(C)NC(=O)CN(C(=O)CCC(=O)Nc1nccs1)c1ccc(F)c(Cl)c1	-	-	-	-	.	.
O=C(NC1CCN(C(=O)NC2CCCCC2)CC1)c1ccco1	-	-	-	-	.	.
O=C1NC(=S)N/C1=C\c1cccnc1	-	-	-	-	.	.
C(=NOCCc1ccccc1)c1cccnc1	-	-	-	-	.	.
CC(=O)Nc1ccc(NC(=O)CCCSc2nc3ccccc3[nH]2)cc1	-	-	13	-	-	-
CC[C@]12c3[nH]c4ccc(Cl)cc4c3CCN1C(=O)[C@@H](CC(=O)NCCN1CCOCC1)C[C@@H]2C(=O)N1CCN(C(=O)c2ccco2)CC1	-	-	13	-	-	-
COc1ccc(OC)c(-c2csc(NC(=O)COC(=O)C3(C)CC3(Cl)Cl)n2)c1 (stereo not drawn)	-	-	16	-	-	-
SMILES	PLC-beta3 inh	GC-B act	PLCg1 inh	NPR1 activator	PLCgamma1 ctr	PLCb3 confirm
Clc1ccc(CN2CCN(c3ncc(Cc4ccccc4)cn3)CC2)cc1	-	-	-	-	.	.
O=C(Nc1ccc(F)cc1)c1nsc(Cl)c1Cl	-	-	-	-	.	.
COc1ccc(NC(=O)C(c2ccnc3ccccc23)n2c(=O)c(-c3ccco3)nc3ccccc32)cc1 (stereo not drawn)	-	-	-	-	.	.
COC(=O)c1ccc(NCc2cc(O)ccc2O)cc1O	-	-	-	-	.	.
CCSc1nnc(CNc2ccc(C)cc2)n1C	-	-	-	-	.	.
Cc1ccc(/C=C2/NC(=O)N(Cc3ccccc3)C2=O)s1	-	-	-	-	.	.
Cc1nc(C(F)(F)F)ccc1C(=O)N1CCC1(C)C(=O)NS(=O)(=O)c1ccc2c(c1)CCO2 (stereo not drawn)	-	-	10	-	-	-
